Source: PubChem
GAA spleen mod – lysosomal alpha-glucosidase (human) modulation; human spleen homogenate, 4-MU-alpha-glucoside fluorescence; actives 0.006% (n = 240,000); Potency, µM (highest dose often 79.9 µM), most hits filed as inhibitors
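Human spleen homogenate (1 ug) with 4-methylumbelliferyl-alpha-D-glucopyranoside (1 mM final) in 50 mM citrate/phosphate pH 5.0, 0.01% Tween-20; 40 min at 37 C. Stopped at pH 10; 4-MU fluorescence Ex 365/Em 440 nm; AC50 by Hill fit.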
Coupling enz – counter-screen for Giardia aldolase inhibitors: coupling enzyme system. coupling enzyme system counterscreen, AmpLite Red fluorescence. activity change, negative = inhibition, % at 58.2 µM, hits read low. actives 0.67% (n = 290,000). AID 2472; in the data active = activity change below about -30%
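Counterscreen lacking aldolase: glyceraldehyde-3-phosphate coupling-enzyme reagent preincubated 10 min at RT with compound (at 57.5 uM final), then substrate/coupling system with AmpLite Red added; fluorescence read at 525/598 nm after 20 min RT.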
GAA glycogen – inhibitors or activators of human alpha-glucosidase glycogen cleavage | P10253 | recombinant GAA, glycogen substrate, Amplex Red glucose oxidase fluorescence | Potency, µM (titrated, usually from 76.4 µM), hits mostly inhibitors | actives 0.38% (n = 300,000);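 note: the screen sought inhibitors and activators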
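Recombinant human alpha-glucosidase (4 nM final) hydrolysed bovine liver glycogen (30 ug) for 40 min at 37 C in pH 5.0 citrate/phosphate with 0.01% Tween-20. Released glucose detected by glucose oxidase/Amplex Red, Ex 573/Em 610 nm. Compounds up to 77 uM; AC50 from Hill fits.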
B2AR arrestin – beta2AR (human) beta-arrestin recruitment activity | P07550 | beta-arrestin recruitment to beta2AR, cell-based reporter | Potency, µM (doses to about 46.1 µM), most hits filed as activators | actives 0.02% (n = 330,000); note: nearly all actives have a fitted effect of over 65% in size
Target sequence (P07550 whole entry, looked up): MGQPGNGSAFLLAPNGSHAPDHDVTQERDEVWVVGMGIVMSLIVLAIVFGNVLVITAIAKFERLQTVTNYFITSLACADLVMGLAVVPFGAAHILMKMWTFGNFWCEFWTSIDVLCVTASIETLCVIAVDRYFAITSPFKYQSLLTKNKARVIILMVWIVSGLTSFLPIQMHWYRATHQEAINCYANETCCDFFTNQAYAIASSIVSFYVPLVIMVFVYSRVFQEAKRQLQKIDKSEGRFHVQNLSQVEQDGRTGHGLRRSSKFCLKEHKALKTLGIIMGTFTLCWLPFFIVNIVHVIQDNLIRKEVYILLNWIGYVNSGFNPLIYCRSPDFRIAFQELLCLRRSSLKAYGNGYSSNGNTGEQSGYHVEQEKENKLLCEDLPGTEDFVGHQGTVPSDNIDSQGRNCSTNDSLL
GAA inh – blocks human lysosomal alpha-glucosidase | actives 0.005% (n = 200,000) | Potency, µM (titrated, usually from 76.9 µM), hits mostly inhibitors | purified human GAA, 4-MU-alpha-glucoside fluorescence | P10253
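Compounds are titrated up to 77 uM against 4 nM human enzyme. Substrate 4-methylumbelliferyl-alpha-D-pyranoside (400 uM) reacts 20 min at room temperature in pH 5.0 buffer; liberated 4-methylumbelliferone is read at 440 nm.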
A number is an active result; - = inactive; ? = inconclusive; . = no result given; ! = not active in a repeat; [ ] = remark or other dose. Rows were chosen to be rich in hits. Some 0.85% of all compounds tested hit in one or more screens of this group. Unless noted, calls come from the whole dose curve; as a rule, active = well fitted curve in the direction sought with a large enough effect; inconclusive = small, poorly fitted or top-dose-only effect, or another doubt; inactive = no such curve, though single readings can be large; an effect the other way counts as inactive or inconclusive.

SMILES	GAA spleen mod	Coupling enz	GAA glycogen	B2AR arrestin	GAA inh
C[C@]12CC[C@@H]3c4ccc(O)c(O)c4CC[C@H]3[C@@H]1CC[C@@H]2O	-	-47	8.8µM	-	-[15.4 µM]
Nn1cnnc1	-	.	.	.	.
NC1CCCC[C@@H]1N (stereo partly drawn)	-	-	.	.	.
CCOC(=O)c1c(NS(=O)(=O)c2ccccc2)n(CCCOC)c2nc3ccccc3nc12	-	-39	-	-	?
CCCNC(=O)c1c(N)n(Cc2ccc3c(c2)OCO3)c2nc3ccccc3nc12	-	-	-	-	?
O=C1CC(c2cccnc2)=NN1c1ccccc1	-	-	-	-	-
COCCNC(=O)c1c(NC(=O)c2ccc(Br)o2)n(Cc2ccccc2)c2nc3ccccc3nc12	-	-44	-	-	-
O=C1Nc2ccc(Br)cc2C(c2ccccc2)=NC1O (stereo not drawn)	.	-	-	-	.
C[C@]12CCC(=O)C=C1CCC1C2CC[C@@]2(C)C1CC[C@@H]2O (stereo partly drawn)	.	.	.	-	.
BrCCBr	-	.	.	.	.
O=C1C(=O)c2cccc3cccc1c23	-	-	-	-	-
Cc1cc(/C=C2\C(=O)NC(=O)N(c3ccc(F)cc3)C2=O)c(C)n1-c1ccc(C(=O)O)cc1	-	-	?	-	28µM
O=C(Nc1ccc(COc2ccccc2)cc1)Oc1ccccc1N1CCOCC1	-	-	4µM	-	-
O=C1CC(N(O)c2ccccc2)C(=O)N1Cc1ccccc1 (stereo not drawn)	-	-	32µM	-	-
CCOc1cc(/C=C2/NC(=O)N(CC(=O)Nc3cccc(C)c3)C2=O)ccc1O	-	-	22µM	-	-
CC12CCCCC1N(O)CN2O (stereo not drawn)	-	-	18µM	-	-
COc1ccc(Cc2nccc3cc(OC)c(OC)cc23)cc1OC	-	-32!	-	-	-[15.4 µM]
O=C1CCCN1C(=O)c1cncc(Br)c1	-	-	-	-	-
COCCNC(=O)c1c(N)n(CCC(C)C)c2nc3ccccc3nc12	-	-36	-	-	?
CC(C)CCNC(=O)c1c(N)n(Cc2ccc3c(c2)OCO3)c2nc3ccccc3nc12	-	-33	-	-	?
CN1CCN(c2ccc(N)cc2Cl)CC1	-	-32	-	-	-
CC1(C)N(O)C(c2ccc(C(=O)O)cc2)=[N+]([O-])C1(C)C	-	-51	.	.	.
O=C1CC(NC(=O)C(F)(F)F)=NN1c1ccccc1	-	-	18µM	-	-
CC(C)CNC(=O)c1c(N)n(Cc2ccc3c(c2)OCO3)c2nc3ccccc3nc12	-	-51	-	-	?
COCCCNC(=O)c1c(NC(=O)c2ccco2)n(Cc2ccccc2)c2nc3ccccc3nc12	-	-	-	-	-
SMILES	GAA spleen mod	Coupling enz	GAA glycogen	B2AR arrestin	GAA inh
O=C(Cl)C(Cl)(Cl)Cl	-	.	.	.	.
C=C(Cl)CCl	-	.	.	.	.
CC1(C)N(O)C2CCCCC2N1O (stereo not drawn)	-	-	-	-	-
O=NN(CCO)CCO	-	.	.	.	.
Cc1cc2c(s1)Nc1ccccc1N=C2N1CCN(C)CC1	-	-	5.6µM	-	-[15.4 µM]
COc1cccc([C@@]2(O)CCCCC2CN(C)C)c1 (stereo partly drawn)	-	-	.	.	.
CCOC(=O)c1c(/N=C/c2c(O)n(-c3ccccc3F)c(=S)[nH]c2=O)sc2c1CCCC2	-	-49	?	-	-
Cc1cccc(N2C(=O)NC(=O)/C(=C/c3ccc([N+](=O)[O-])o3)C2=O)c1	-	-36	-	-	-
Cc1ccc(N2C(=O)NC(=O)/C(=C\c3cc(C)n(-c4ccc(C(=O)O)cc4)c3C)C2=O)cc1	.	-	-	-	.
O=C1CC(=O)N(Cc2ccccc2)C(=S)N1	.	-	-	-	.
O=C1C(=O)c2ccccc2-c2ccccc21	-	-82	-	-	-
CC(C)OCCCNC(=O)c1c(N)n(Cc2cccs2)c2nc3ccccc3nc12	-	-46	-	-	?
N#CC(O)c1ccccc1 (stereo not drawn)	-	.	.	.	.
N#Cc1c(/N=C/c2c(O)n(Cc3ccco3)c(=O)[nH]c2=O)sc2c1CCCC2	-	-	14µM	-	-
Cl/C=C\Cl	-	.	.	.	.
CC(=O)[O-].CC(=O)[O-].O.O.O.[Pb+2]	-	.	.	.	.
c1nc[n]([Sn]([CH]2CCCCC2)([CH]2CCCCC2)[CH]2CCCCC2)n1	-	-	.	.	.
C[C@]12CC[C@H]3[C@@H](CCC4=CC(=O)CC[C@@H]43)[C@@H]1CC[C@@H]2O	-	-	.	-	.
COC(=O)C1C=C2c3cccc4[nH]cc(c34)CC2N(C)C1 (stereo not drawn)	-	-34	-	-	.
CNC(=O)Oc1cccc2ccccc12	-	-	35µM	-	.
[O-][Cl+2]([O-])O	-	.	.	.	.
CC(C)CCn1c(N)c(C(=O)NCc2cccs2)c2nc3ccccc3nc21	-	-	-	-	?
O=C1Nc2ccc(Br)cc2C(c2ccc(Cl)cc2)=NC1O (stereo not drawn)	.	-34	-	-	.
Oc1ccc(CC2CC3CCN2CC3)cc1O (stereo not drawn)	-	-	3.5µM	-	-
CC[C@@H](CO)NC(=O)[C@@H]1C=C2c3cccc4c3c(cn4C)C[C@H]2N(C)C1	-	-56!	-	-	?
C[C@]12CC[C@@H]3c4cc(O)c(O)cc4CC[C@H]3[C@@H]1CC[C@@H]2O	-	-	3.1µM	-	-[15.4 µM]
O=C(Cl)/C=C/C(=O)Cl	-	.	.	.	.
